Source: the supplement of paper PMC11732987, “Enantioselective OTUD7B fragment discovery through chemoproteomics screening and high-throughput optimisation” (Communications Chemistry, 2025)

Columns and labels:
Assay in all cases: log2 ratio of Biotin-Ahx-Ub-VS probe labelling (fragment/DMSO); higher = less target engagement (more negative = stronger competition), active = hit call of the paper (q ≤ 0.05, log2 ratio ≤ -1)
Settings in all cases: compound concentration: 200 uM; treatment time: 3 h
[1] = target: T1, ALG13 (UniProt Q9NP73)
T1 sequence (whole entry): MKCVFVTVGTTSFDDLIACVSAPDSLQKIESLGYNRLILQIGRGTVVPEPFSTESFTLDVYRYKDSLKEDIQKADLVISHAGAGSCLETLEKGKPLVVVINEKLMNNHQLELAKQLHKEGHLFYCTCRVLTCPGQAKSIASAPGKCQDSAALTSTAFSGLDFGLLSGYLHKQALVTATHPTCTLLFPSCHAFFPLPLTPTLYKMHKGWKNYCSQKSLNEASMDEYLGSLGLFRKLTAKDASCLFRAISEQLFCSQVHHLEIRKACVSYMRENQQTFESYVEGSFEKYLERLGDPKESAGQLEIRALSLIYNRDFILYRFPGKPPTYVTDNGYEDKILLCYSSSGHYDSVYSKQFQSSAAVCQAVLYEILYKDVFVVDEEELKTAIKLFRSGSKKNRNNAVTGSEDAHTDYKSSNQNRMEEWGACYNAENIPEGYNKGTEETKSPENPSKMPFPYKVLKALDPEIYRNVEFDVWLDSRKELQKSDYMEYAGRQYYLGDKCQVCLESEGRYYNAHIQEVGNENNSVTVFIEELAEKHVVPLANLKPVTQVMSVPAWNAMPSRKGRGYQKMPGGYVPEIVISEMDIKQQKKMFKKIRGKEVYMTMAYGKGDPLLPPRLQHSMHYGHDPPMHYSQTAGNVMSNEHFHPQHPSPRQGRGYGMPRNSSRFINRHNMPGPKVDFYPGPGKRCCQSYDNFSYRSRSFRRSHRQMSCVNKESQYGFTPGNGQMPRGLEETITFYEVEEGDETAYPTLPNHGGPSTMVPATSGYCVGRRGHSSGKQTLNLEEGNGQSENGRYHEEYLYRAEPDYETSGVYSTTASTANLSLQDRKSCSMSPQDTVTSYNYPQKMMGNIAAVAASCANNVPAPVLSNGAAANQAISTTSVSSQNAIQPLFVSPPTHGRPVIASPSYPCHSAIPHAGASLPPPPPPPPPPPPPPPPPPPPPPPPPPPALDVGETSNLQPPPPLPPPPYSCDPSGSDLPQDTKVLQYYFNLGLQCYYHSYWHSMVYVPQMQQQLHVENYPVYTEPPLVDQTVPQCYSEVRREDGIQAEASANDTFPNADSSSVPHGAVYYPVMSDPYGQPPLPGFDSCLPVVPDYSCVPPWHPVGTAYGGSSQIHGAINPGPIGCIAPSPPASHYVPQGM
Method in brief: (§1)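 HEK293T lysate (495 µg per sample, in Tris/CHAPS/IGEPAL buffer with protease inhibitors) was exposed in triplicate for 3 h to fragment at 200 µM or to vehicle, then to Biotin-Ahx-Ub-VS at 0.5 µM final for 1 h. Labelled DUBs were enriched on NeutrAvidin, digested with LysC and trypsin, and analysed by diaPASEF LC-MS/MS. Spectronaut label-free quantities were normalised to the global median, and values are average log2 ratios of fragment over vehicle from an unpaired t-test. Only proteins with ≥2 unique peptides were used.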

[2] = target: ATXN3 (UniProt P54252)
Method in brief: as §1

[3] = target: T2, BAP1 (UniProt Q92560)
T2 sequence (whole entry): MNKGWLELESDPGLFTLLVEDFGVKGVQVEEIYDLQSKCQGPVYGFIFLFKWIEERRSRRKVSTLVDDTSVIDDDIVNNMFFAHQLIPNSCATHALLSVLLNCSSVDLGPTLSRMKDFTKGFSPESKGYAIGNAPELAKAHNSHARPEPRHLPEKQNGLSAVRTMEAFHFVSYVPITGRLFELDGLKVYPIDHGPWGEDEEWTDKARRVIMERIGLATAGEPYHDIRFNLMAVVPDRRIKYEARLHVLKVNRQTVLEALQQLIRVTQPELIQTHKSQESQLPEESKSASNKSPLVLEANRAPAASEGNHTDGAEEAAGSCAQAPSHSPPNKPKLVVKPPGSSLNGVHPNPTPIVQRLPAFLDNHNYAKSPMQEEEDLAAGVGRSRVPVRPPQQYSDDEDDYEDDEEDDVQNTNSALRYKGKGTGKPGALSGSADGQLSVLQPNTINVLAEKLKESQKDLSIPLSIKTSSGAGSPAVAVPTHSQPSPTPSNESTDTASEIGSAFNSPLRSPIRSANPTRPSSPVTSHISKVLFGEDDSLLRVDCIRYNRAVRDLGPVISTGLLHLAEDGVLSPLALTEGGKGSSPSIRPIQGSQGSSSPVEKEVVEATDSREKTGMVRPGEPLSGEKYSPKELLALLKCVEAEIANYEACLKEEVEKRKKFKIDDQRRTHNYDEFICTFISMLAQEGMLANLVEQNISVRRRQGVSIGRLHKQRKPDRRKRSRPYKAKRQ
Method in brief: as §1

[4] = target: EIF3F (UniProt O00303)
Method in brief: as §1

[5] = target: EIF3H (UniProt O15372)
Method in brief: as §1

[6] = target: T3, FAM105A (UniProt Q9NUU6)
T3 sequence (whole entry): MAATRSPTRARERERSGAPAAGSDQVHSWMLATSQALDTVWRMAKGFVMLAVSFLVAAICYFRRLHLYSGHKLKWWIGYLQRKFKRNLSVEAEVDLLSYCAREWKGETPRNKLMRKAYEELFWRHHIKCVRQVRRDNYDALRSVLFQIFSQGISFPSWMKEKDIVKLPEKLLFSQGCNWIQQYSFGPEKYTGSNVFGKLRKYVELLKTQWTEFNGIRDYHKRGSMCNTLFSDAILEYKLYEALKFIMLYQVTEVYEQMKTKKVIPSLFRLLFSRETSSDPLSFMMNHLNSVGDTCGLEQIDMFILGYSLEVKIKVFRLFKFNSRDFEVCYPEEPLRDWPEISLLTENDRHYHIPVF
Method in brief: as §1

[7] = target: OTUB1 (UniProt Q96FW1)
Method in brief: as §1

[8] = target: T4, OTUD4 (UniProt Q01804)
T4 sequence (whole entry): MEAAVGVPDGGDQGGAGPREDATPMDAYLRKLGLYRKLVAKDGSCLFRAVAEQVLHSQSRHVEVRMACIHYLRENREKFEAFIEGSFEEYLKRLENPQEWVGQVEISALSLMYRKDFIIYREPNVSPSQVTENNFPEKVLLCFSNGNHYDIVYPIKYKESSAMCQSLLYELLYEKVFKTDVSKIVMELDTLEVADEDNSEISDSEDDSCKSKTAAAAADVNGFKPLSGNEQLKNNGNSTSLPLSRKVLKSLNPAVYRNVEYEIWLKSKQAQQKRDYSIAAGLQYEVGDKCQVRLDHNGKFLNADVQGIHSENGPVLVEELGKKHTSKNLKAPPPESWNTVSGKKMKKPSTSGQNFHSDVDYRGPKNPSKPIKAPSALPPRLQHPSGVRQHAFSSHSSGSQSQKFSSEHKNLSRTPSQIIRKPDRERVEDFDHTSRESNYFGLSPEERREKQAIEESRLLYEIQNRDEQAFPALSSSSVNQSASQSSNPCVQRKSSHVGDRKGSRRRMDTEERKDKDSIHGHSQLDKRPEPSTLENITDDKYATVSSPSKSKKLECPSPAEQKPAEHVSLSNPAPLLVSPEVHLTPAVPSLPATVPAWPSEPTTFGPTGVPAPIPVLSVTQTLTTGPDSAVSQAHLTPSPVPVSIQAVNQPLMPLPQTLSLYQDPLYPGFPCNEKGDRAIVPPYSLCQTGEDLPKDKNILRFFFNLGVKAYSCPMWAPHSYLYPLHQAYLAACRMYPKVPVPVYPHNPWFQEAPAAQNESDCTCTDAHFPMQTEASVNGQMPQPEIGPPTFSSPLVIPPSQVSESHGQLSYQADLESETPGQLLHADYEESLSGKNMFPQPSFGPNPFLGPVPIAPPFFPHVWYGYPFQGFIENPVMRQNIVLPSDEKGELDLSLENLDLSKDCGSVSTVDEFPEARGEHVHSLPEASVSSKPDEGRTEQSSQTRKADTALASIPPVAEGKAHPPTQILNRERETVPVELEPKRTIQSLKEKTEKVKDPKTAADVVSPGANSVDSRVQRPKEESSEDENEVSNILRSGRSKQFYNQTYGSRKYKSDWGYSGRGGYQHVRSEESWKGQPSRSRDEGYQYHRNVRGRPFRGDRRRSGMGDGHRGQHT
Method in brief: as §1

[9] = target: T5, OTUD5 (UniProt Q96G74)
T5 sequence (whole entry): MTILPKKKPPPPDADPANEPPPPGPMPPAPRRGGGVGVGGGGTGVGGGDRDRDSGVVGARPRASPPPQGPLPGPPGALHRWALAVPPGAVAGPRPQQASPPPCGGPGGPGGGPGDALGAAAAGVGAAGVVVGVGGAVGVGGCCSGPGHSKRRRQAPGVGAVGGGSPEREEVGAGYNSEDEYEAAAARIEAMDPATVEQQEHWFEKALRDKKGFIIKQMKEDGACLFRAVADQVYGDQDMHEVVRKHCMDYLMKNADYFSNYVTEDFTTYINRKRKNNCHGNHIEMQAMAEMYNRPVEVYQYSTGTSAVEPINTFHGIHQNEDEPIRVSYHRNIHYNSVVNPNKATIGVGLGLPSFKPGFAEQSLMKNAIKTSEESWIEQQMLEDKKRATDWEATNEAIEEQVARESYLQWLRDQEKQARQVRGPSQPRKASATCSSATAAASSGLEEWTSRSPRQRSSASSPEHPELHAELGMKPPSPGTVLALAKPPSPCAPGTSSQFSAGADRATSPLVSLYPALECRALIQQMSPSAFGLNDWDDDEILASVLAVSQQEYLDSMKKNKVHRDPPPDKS
Method in brief: as §1

Measured: log2 ratio of Biotin-Ahx-Ub-VS probe labelling

Chain of OTUB1 (Q96FW1 whole entry): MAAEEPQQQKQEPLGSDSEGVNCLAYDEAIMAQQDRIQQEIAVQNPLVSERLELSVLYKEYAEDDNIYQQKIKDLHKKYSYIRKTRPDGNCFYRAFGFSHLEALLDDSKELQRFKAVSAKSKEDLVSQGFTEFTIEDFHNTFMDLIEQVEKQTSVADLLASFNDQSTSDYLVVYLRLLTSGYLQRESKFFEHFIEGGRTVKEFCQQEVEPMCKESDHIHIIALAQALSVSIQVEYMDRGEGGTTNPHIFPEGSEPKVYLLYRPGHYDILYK
Chain of ATXN3 (P54252 whole entry): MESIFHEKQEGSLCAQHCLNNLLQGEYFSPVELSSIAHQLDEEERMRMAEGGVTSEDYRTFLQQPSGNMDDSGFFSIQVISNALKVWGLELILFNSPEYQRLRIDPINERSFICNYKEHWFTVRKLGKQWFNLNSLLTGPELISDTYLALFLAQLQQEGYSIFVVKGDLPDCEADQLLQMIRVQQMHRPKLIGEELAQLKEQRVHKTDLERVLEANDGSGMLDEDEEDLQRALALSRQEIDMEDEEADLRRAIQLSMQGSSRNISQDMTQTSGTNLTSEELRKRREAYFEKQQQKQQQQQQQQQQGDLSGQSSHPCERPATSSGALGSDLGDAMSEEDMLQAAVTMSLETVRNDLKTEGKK
Chain of EIF3F (O00303 whole entry): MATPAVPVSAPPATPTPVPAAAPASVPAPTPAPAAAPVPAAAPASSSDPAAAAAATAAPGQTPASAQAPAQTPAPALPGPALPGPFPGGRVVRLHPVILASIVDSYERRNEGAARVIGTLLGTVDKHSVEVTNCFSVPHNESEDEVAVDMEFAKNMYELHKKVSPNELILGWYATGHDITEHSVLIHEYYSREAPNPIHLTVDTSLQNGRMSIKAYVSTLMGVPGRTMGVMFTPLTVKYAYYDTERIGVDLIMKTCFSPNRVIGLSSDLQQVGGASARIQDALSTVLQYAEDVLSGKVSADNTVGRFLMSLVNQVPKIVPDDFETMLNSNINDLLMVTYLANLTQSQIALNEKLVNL
Chain of EIF3H (O15372 whole entry): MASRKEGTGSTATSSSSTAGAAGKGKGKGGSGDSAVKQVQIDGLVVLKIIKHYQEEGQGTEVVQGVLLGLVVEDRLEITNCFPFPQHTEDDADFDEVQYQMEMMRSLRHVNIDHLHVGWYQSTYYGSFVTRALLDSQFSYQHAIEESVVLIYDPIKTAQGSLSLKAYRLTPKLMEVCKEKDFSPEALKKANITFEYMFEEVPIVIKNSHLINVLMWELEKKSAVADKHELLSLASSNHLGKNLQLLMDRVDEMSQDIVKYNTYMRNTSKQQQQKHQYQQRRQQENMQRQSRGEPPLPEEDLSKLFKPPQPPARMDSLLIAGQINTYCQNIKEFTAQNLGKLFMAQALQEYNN

Cc1ccc(CC(NC(=O)CCl)c2ccccn2)cc1.Cl (centres undefined)
inactive: [1] -0.831 | [2] 0.249 | [3] -0.525 | [4] -0.0559 | [5] 0.165 | [6] -0.348 | [7] -0.0206 | [8] 0.0988 | [9] -0.157
